# Molecular target: T1, GST-Co-NF-kB (Capsaspora owczarzaki, UniProt F1ARL5 200-546)
# T1 sequence: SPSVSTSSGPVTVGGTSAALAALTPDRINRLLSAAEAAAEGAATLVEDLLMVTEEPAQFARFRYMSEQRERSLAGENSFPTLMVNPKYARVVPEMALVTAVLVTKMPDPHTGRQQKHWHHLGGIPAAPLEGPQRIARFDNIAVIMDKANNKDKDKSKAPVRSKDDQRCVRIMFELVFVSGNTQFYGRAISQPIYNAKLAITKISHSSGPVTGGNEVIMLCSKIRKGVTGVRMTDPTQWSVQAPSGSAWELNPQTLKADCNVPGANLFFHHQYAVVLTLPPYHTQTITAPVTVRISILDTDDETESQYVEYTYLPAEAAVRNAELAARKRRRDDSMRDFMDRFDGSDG
# Assay: protein-binding microarray (PBM); PBM: ~300 nM protein, 6 mM HEPES pH 7.8, 80 mM KCl, 0.5 mM EDTA, 0.5 mM EGTA, 6% glycerol, 35 ng/ul poly-dIdC, 1% milk, 1 h, room temperature; Ap Aiptasia and Nv Nematostella (sea anemones) / Co Capsaspora / Aq Amphimedon (sponge) / Dm Drosophila / Hu human; RHD is the Rel homology domain; high values mean tight binding
# Settings: dsDNA, one strand shown
row,Sequence,binding signal [z-score]
1,CCGATTAACATCAGGGGATTTGATGATGTTAATCGGGTCTTGATTCGCTTGACGCTGCTG,2.37
2,CCGATTAACATCAAAAATCCCCTTGATGTTAATCGGGTCTTGATTCGCTTGACGCTGCTG,4.34
3,CCGATTAACATCAGGGGGAGTAATGATGTTAATCGGGTCTTGATTCGCTTGACGCTGCTG,6.83
4,CCGATTAACATCACTCATCCCCGTGATGTTAATCGGGTCTTGATTCGCTTGACGCTGCTG,2.78
5,CCGATTAACATCAGAATTCCCCATGATGTTAATCGGGTCTTGATTCGCTTGACGCTGCTG,7.04
6,CCGATTAACATCAATCCTCCCCCTGATGTTAATCGGGTCTTGATTCGCTTGACGCTGCTG,8.24
7,CCGATTAACATCACCCTTCCCCCTGATGTTAATCGGGTCTTGATTCGCTTGACGCTGCTG,5.61
8,CCGATTAACATCAGGGGACTCACTGATGTTAATCGGGTCTTGATTCGCTTGACGCTGCTG,3.05
9,CCGATTAACATCAGGGGGATTAATGATGTTAATCGGGTCTTGATTCGCTTGACGCTGCTG,6.77
10,CCGATTAACATCAGGGGGATAACTGATGTTAATCGGGTCTTGATTCGCTTGACGCTGCTG,6.99
11,CCGATTAACATCACGATTTCCCCTGATGTTAATCGGGTCTTGATTCGCTTGACGCTGCTG,8.64
12,CCGATTAACATCAAAATACTCCCTGATGTTAATCGGGTCTTGATTCGCTTGACGCTGCTG,2.79
13,CCGATTAACATCAGGGGAATTTATGATGTTAATCGGGTCTTGATTCGCTTGACGCTGCTG,8.16
14,CCGATTAACATCAGGGGGTTCCATGATGTTAATCGGGTCTTGATTCGCTTGACGCTGCTG,1.97
15,CCGATTAACATCAGGGGGATTCATGATGTTAATCGGGTCTTGATTCGCTTGACGCTGCTG,5.63
16,CCGATTAACATCACACAACCCCCTGATGTTAATCGGGTCTTGATTCGCTTGACGCTGCTG,2.31
17,CCGATTAACATCAATACTTCCCCTGATGTTAATCGGGTCTTGATTCGCTTGACGCTGCTG,6.89
18,CCGATTAACATCAAGATTTCCCATGATGTTAATCGGGTCTTGATTCGCTTGACGCTGCTG,4.11
19,CCGATTAACATCAAATTGTCCCCTGATGTTAATCGGGTCTTGATTCGCTTGACGCTGCTG,6.08
20,CCGATTAACATCAGGGTATTTTATGATGTTAATCGGGTCTTGATTCGCTTGACGCTGCTG,3.22

row,Sequence,binding signal [z-score]
1,CCGATTAACATCACAATCCCCCCTGATGTTAATCGGGTCTTGATTCGCTTGACGCTGCTG,5.89
2,CCGATTAACATCAGGGGAGTTACTGATGTTAATCGGGTCTTGATTCGCTTGACGCTGCTG,3.43
3,CCGATTAACATCAGGGGGAAGAATGATGTTAATCGGGTCTTGATTCGCTTGACGCTGCTG,9.93
4,CCGATTAACATCAGGGCCTCCCCTGATGTTAATCGGGTCTTGATTCGCTTGACGCTGCTG,2.08
5,CCGATTAACATCAAAGTCCCCCTTGATGTTAATCGGGTCTTGATTCGCTTGACGCTGCTG,4.36
6,CCGATTAACATCAGGGGGGTTAATGATGTTAATCGGGTCTTGATTCGCTTGACGCTGCTG,3.92
7,CCGATTAACATCAACTTCCCCCCTGATGTTAATCGGGTCTTGATTCGCTTGACGCTGCTG,9.16
8,CCGATTAACATCAGGGGGCTATATGATGTTAATCGGGTCTTGATTCGCTTGACGCTGCTG,1.85
9,CCGATTAACATCAAGGGGGAAAATGATGTTAATCGGGTCTTGATTCGCTTGACGCTGCTG,9.03
10,CCGATTAACATCAGGATACCCCCTGATGTTAATCGGGTCTTGATTCGCTTGACGCTGCTG,4.59
11,CCGATTAACATCACCAAATCCCCTGATGTTAATCGGGTCTTGATTCGCTTGACGCTGCTG,3.02
12,CCGATTAACATCAGGGGCCCCCCTGATGTTAATCGGGTCTTGATTCGCTTGACGCTGCTG,3.01
13,CCGATTAACATCAGGACTCCCCCTGATGTTAATCGGGTCTTGATTCGCTTGACGCTGCTG,4.97
14,CCGATTAACATCAAAACTTCCCCTGATGTTAATCGGGTCTTGATTCGCTTGACGCTGCTG,9.44
15,CCGATTAACATCAGGGGAACGCATGATGTTAATCGGGTCTTGATTCGCTTGACGCTGCTG,4.99
16,CCGATTAACATCAGGGGACTCCATGATGTTAATCGGGTCTTGATTCGCTTGACGCTGCTG,1.82
17,CCGATTAACATCAATTCCCCAGGTGATGTTAATCGGGTCTTGATTCGCTTGACGCTGCTG,6.18
18,CCGATTAACATCAGGGGAAGACCTGATGTTAATCGGGTCTTGATTCGCTTGACGCTGCTG,5.23
19,CCGATTAACATCAGGGCGCCCCCTGATGTTAATCGGGTCTTGATTCGCTTGACGCTGCTG,1.95
